# Measurements published in the OligoGym collection.
# What was measured:
# Experiment in all cases: pooled miR-30 sensor sort-seq; sequence = guide strand
# Settings in all cases: shRNA
# PDIA5 = biological target: PDIA5
# PDLIM4 = biological target: PDLIM4
# PDP1 = biological target: PDP1
# PDZD4 = biological target: PDZD4
# Also: reference of the scale not given here.
sequence,measurement,setting,value
TAGAACATGACCAAGGTGTGTT,sensor-assay potency score (higher = more potent),PDIA5,0.669
TCAGGATCGATGTGGATCCTGT,sensor-assay potency score (higher = more potent),PDLIM4,-1.13
TGAGCTCTGTGCTCTCACCATT,sensor-assay potency score (higher = more potent),PDLIM4,-1.16
TAGAGCTTGTCCCGTGCCTTGA,sensor-assay potency score (higher = more potent),PDLIM4,-0.615
ATGATTGTAATGTCATCTCTGT,sensor-assay potency score (higher = more potent),PDP1,0.0872
TTGAACTGAACTACAATGATTG,sensor-assay potency score (higher = more potent),PDP1,-0.787
TCACTTTGTACTGCTCCTCCGG,sensor-assay potency score (higher = more potent),PDZD4,-0.937
TTTTGAAGGTCAATGCTCCATT,sensor-assay potency score (higher = more potent),PDP1,-0.4
TTGTGAGGGACTGGAAAGCGAG,sensor-assay potency score (higher = more potent),PDLIM4,-1.61
TCGGAGCCCAGGTCGACTCTGC,sensor-assay potency score (higher = more potent),PDLIM4,-1.11
AGACAGTGTGAGGTGATCGTGG,sensor-assay potency score (higher = more potent),PDLIM4,-1.1
TTGGTCTGCCATCTTCTGGCCC,sensor-assay potency score (higher = more potent),PDLIM4,-0.715
TAATTCAACCTTTTTGTCCTTC,sensor-assay potency score (higher = more potent),PDIA5,0.526
TACAACATGAGAATTGAACTGA,sensor-assay potency score (higher = more potent),PDP1,1.04
TTTCAGTTTACGAGCACGCAGC,sensor-assay potency score (higher = more potent),PDZD4,-0.95
TTGCAGGCCAAACTTGCGCAGG,sensor-assay potency score (higher = more potent),PDZD4,-1.4
TCGTCGGTCGTCATACCGCTGC,sensor-assay potency score (higher = more potent),PDZD4,-0.818
TGCACATGAAGCACTCGGGATG,sensor-assay potency score (higher = more potent),PDLIM4,-1.65
TAGAACTGACATTTTTGCCGTC,sensor-assay potency score (higher = more potent),PDP1,0.378
TTGATCTCCAGGAGCTCACGGT,sensor-assay potency score (higher = more potent),PDZD4,-0.853
TCACTGCACATGAAGCACTCGG,sensor-assay potency score (higher = more potent),PDLIM4,-0.799
TTTGGCTGCAATGCTGTTGGGA,sensor-assay potency score (higher = more potent),PDZD4,-0.7
TATTCATTGTCATTCAACTGGT,sensor-assay potency score (higher = more potent),PDP1,-0.478
TCGTCGTCGGTCGTCATACCGC,sensor-assay potency score (higher = more potent),PDZD4,-1.57
TGCATTTTCAATCTCTAGCAAA,sensor-assay potency score (higher = more potent),PDP1,-1.4
TACACCGTTAATCTGGATGATG,sensor-assay potency score (higher = more potent),PDZD4,-1.18
TTGTCCATATGGAGATCCCAGG,sensor-assay potency score (higher = more potent),PDLIM4,-1.39
TTTAAGGATGCTATTGACTTGT,sensor-assay potency score (higher = more potent),PDP1,0.228
AAAGAAGTAACCACGCTGCTTG,sensor-assay potency score (higher = more potent),PDLIM4,0.146
TGAAACTGTATTCATTAGCTTT,sensor-assay potency score (higher = more potent),PDP1,-0.926
TTCACTTTCCACTCCATGCGCG,sensor-assay potency score (higher = more potent),PDZD4,-0.515
TCATCCAGGAAGTCATCCCGGT,sensor-assay potency score (higher = more potent),PDZD4,-0.501
TTTTATACAGCTCCACCTCCTC,sensor-assay potency score (higher = more potent),PDZD4,-1.13
TACTGGAACAAGAACCGTCCTT,sensor-assay potency score (higher = more potent),PDIA5,0.0118
TTAGGAGGAATAAACTTGGTAT,sensor-assay potency score (higher = more potent),PDP1,-0.0779
TCAACTTTCATCTTCTTGCACA,sensor-assay potency score (higher = more potent),PDIA5,-0.596
